Assay results from PubChem BioAssay AID1259343 (VanderVen Lab, College of Veterinary Medicine, Cornell …, 2017).
About 2,900 (47%) of roughly 6,200 compounds were called active. The set was probably picked from earlier hits. Some of the results follow. A number with no mark means an inactive call. No stated cut-off is given here; in the data, active means inhibition above about 50%; inactive means the rest.

Assay: Mycobacterium tuberculosis growth inhibition, primary screen (AID 1259343)
Conditions: inhibition: at 10 µM, hits give high values; outcome: 10 uM

Compound	inhibition
N#Cc1ccccc1Sc1ccc(C(N)=O)cc1	-41.2%
COC(=O)C1=C(OC)C(=O)OC12C=CC(=O)C=C2	-11.4%
OCC1(CO)COC(c2ccccc2)=N1	56.2% (active)
CC(=NNC(=S)NC(C)C)c1ccc2c(c1)Nc1ccccc1S2	20.4%
CCOc1nc(C#N)nc(N2CCOCC2)n1	22.3%
O=c1c2ccccc2[nH]c(=S)n1C1CCCC1	90.2% (active)
Cc1cc(C(=O)N2CCCC(C(=O)c3ccc(-c4ccccc4)cc3)C2)no1 (configuration not stated)	79.4% (active)
FC(F)(F)c1nc(Nc2ccc3c(c2)OCCCO3)c2ccccc2n1	100% (active)
NC(Cc1ccc(Cl)cc1)c1csc(Nc2nccc(C(F)(F)F)n2)n1 (configuration not stated)	63.1% (active)
COCCCn1c(=S)[nH]c2sc3c(c2c1=O)CCCC3	20.5%
Cn1nnnc1SCC(=O)Nc1ccc2oc3ccccc3c2c1	36.7%
C=C1N(C)c2cc([N+](=O)[O-])c(N)cc2C1(C)C	64.8% (active)
CC(NCc1cc(=O)n2cc(Br)ccc2n1)c1cc(F)c(Cl)cc1Cl (configuration not stated)	27.6%
Cc1cc(NC(=O)CON=C2CCN(C(=O)C3CC3)CC2)ccc1Br	92.3% (active)
CCOc1c(Br)cc(C=CC(=O)c2ccc(F)cc2)cc1OC	-23.1%
O=c1c(Cl)c(Nc2ccc3c(c2)CCC3)cnn1-c1ccccc1	21.7%
C=CCn1c(=S)[nH]c2sc3c(c2c1=O)CCC(C)C3 (configuration not stated)	8.34%
Cc1cccc(Cn2c(SC(C)C)nc3c2c(=O)n(C)c(=O)n3C)c1	81.2% (active)
Cc1ccc(Cc2nsc(N3CCN(c4cccc(C(F)(F)F)c4)CC3)n2)cc1	24.1%
Fc1ccc(F)c(-c2csc(Nc3ccc4c(c3)OCCO4)n2)c1	22.8%
CN(CC(=O)Nc1ccc(Cl)cc1Cl)Cc1ccsc1	34.7%
O=C(C=Cc1cccs1)NC12CC3CC(CC(C3)C1)C2	inactive
CC(NCc1cn(C)nc1-c1ccc(Oc2ccccc2)cc1)c1ccccc1 (configuration not stated)	70.8% (active)
CC(C)c1nnc(NC(=O)c2cccc(I)c2)s1	90.6% (active)
Fc1ccc(/C=C/c2nnc(-c3ccccc3Cl)o2)cc1	42.9%
CC(C)Cc1cc(C(=O)N2C[C@@H]3[C@H](C2)[C@H]2CC[C@@H]3O2)on1	83.1% (active)

Compound	inhibition
Cc1ccc(-c2cc(C(=O)N(CCN(C)C)Cc3ccccc3)n(-c3ccccc3)n2)cc1C	27.2%
CC(On1nnc2ccc(Cl)cc21)C(=O)NC(=O)NC1CCCCC1 (configuration not stated)	27.5%
Cc1[nH]ccc2c1[nH]c1cc(=O)ccc12	90.6% (active)
Cc1ccc(S(=O)(=O)NCCc2sc(-c3ccc(Cl)cc3)nc2C)s1	76.3% (active)
CCCc1cc(=O)[nH]c(-n2nc(C)cc2NC(=O)/C=C/c2cc(OC)c(OC)c(OC)c2)n1	99.8% (active)
Cn1cc(C(=O)Nc2cccc(C(F)(F)F)c2)c2[nH]c(=O)n(-c3ccc(F)cc3)c(=O)c21	24.6%
CN(Cc1nc2scc(-c3ccco3)c2c(=O)[nH]1)C1CCCCC1	-6.13%
O=C1NC(=Nc2ccccc2Cl)S/C1=C\c1ccsc1	59.3% (active)
Cc1ccn2cc(C(=O)Nc3nc4ccccc4s3)nc2c1	50.8% (active)
CC(=O)c1cc(CN2CCCC(C(=O)Nc3ccc(-c4cscn4)cc3)C2)cs1 (configuration not stated)	70.9% (active)
Cc1oc(-c2ccc(F)cc2F)nc1CN(C)Cc1ccccc1C(F)(F)F	30.1%
CC(OC(=O)c1ccco1)C(=O)Nc1ccc(OC(F)F)c(Cl)c1 (configuration not stated)	4.36%
c1ccc(CN2CCN(c3nc(-c4cccnc4)nc4ccccc34)CC2)cc1	26.4%
CN(Cc1ccc(Br)cc1)CC(O)COc1cccc(Br)c1 (configuration not stated)	46.8%
Cc1ccc(OCc2ccc(C(F)(F)F)cc2)c(CO)n1	59.9% (active)
CC(C)(C)c1ccc(-c2csc(NC=C(C#N)C#N)n2)cc1	75.2% (active)
Nc1ccc(Oc2ccc(N)cc2)cc1	-13.3%
N#Cc1ccc(CSc2ncccn2)cc1	-28.1%
c1ccc(-c2nc3c(ccc4ccccc43)[nH]2)nc1	96.1% (active)
Nc1nnc(SCC2CC2)s1	86.5% (active)
CN(C)C(=O)C1(CNC(=O)Nc2ccc(F)c(C(F)(F)F)c2)CCCC1	4.66%
c1ccc(C2=NN(c3ccccc3)CC2)cc1	-38.3%
Cc1ccc(COc2ccc(/C=N\NC(=O)CN3CCCCC3)cc2)cc1	83.3% (active)
Cc1cc(/C=C(/Cl)c2nc(-c3cccs3)no2)cc(C)c1O	32.2%
CC(C)c1ccc(C=c2sc(=CC(=O)C(C)(C)C)[nH]c2=O)cc1	92.9% (active)
C(=NNC1=Nc2cccc3cccc1c23)c1ccccc1	15.1%
